From PubChem BioAssay (EPA / NIEHS)
Where “and” joins values, the source holds several entries; their conditions need not be identical. Equal entries are not always repeated. A structure can be active in one record and inactive in another. Calls of active or inactive are those of the source. Rule for the calls: active = hit-call score of the fitted dose curve at least 0.9, where 1 is the maximum; inactive = score below 0.9.

Key:
[1] = BSK_CASM3C_Proliferation: Cell Proliferation Assessment in the BioMAP Diversity Plus: CASM3C Assay (AID 2283047); settings: primary human coronary artery smooth muscle cells;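 note: sulforhodamine B total protein stain as relative cell number at 560 nm; sub-confluent cells exposed 48 h before staining; fitted both ways against DMSO so gain or loss of cell number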
[2] = read-out: Tissue Factor, F3 (gene 2152); test: BSK_CASM3C_TissueFactor: BioMAP Diversity Plus: CASM3C Assay for Tissue Factor Biomarker Activity (AID 2283052); settings: primary human coronary artery smooth muscle cells; actives raise or lower the signal;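 note: cell surface tissue factor protein level read by ELISA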
[3] = read-out: Vascular cell adhesion molecule 1 (VCAM1), VCAM1 (gene 7412); test: BSK_CASM3C_VCAM1: BioMAP Diversity Plus: CASM3C Assay for Vascular cell adhesion molecule 1 (VCAM1) Biomarker Activity (AID 2283055); settings: primary human coronary artery smooth muscle cells; actives raise or lower the signal;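 note: VCAM-1 protein level quantified by ELISA on the cells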
[4] = read-out: Epidermal growth factor receptor (EGFR), EGFR (gene 1956); test: BSK_hDFCGF_EGFR: BioMAP Diversity Plus: hDFCGF Assay for Epidermal growth factor receptor (EGFR) Biomarker Activity (AID 2283057); settings: primary human foreskin fibroblasts; actives raise or lower the signal
How it was run: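 Measured by ELISA: EGFR levels on primary human foreskin fibroblasts 24 h after chemical treatment, analysed relative to DMSO with bidirectional fitting.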

[5] = read-out: Interleukin-8 (IL8), CXCL8 (gene 3576); test: BSK_hDFCGF_IL8: BioMAP Diversity Plus: hDFCGF Assay for Interleukin-8 (IL8) Biomarker Activity (AID 2283058); settings: primary human foreskin fibroblasts; actives raise or lower the signal
How it was run: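 ELISA read-out of IL-8 from primary human foreskin fibroblast cultures taken 24 h after dosing; values are bidirectional fits relative to DMSO vehicle.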

[6] = BSK_hDFCGF_SRB: Viability Assessment in the BioMAP Diversity Plus: hDFCGF Assay (AID 2283061); settings: primary human foreskin fibroblasts;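 note: cells exposed to compound for 24 h before the read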
How it was run: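 Primary human foreskin fibroblasts; 24 h post-dose; fixed 10% TCA, stained 0.1% SRB, A560 read; total protein as overt cytotoxicity measure; curves fit bidirectionally vs DMSO control.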

[7] = read-out: TIMP metallopeptidase inhibitor 1 (TIMP1), TIMP1 (gene 7076); test: BSK_hDFCGF_TIMP1: BioMAP Diversity Plus: hDFCGF Assay for TIMP metallopeptidase inhibitor 1 (TIMP1) Biomarker Activity (AID 2283062); settings: primary human foreskin fibroblasts; actives raise or lower the signal
How it was run: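 ELISA readout of TIMP-1 from human dermal foreskin fibroblast cultures 24 h post-dosing. Curves were fitted in both directions against DMSO baseline, with SRB total-protein staining in parallel cultures as a cytotoxicity check.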

[8] = read-out: Monokine induced gamma interferon (MIG), CXCL9 (gene 4283); test: BSK_hDFCGF_MIG: BioMAP Diversity Plus: hDFCGF Assay for Monokine induced gamma interferon (MIG) Biomarker Activity (AID 2283063); settings: primary human foreskin fibroblasts; actives raise or lower the signal
How it was run: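 Fibroblasts (human foreskin, primary) dosed, 24 h, MIG by ELISA; fit bidirectional vs DMSO.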

[9] = read-out: Matrix Metallopeptidase 1 (MMP1), MMP1 (gene 4312); test: BSK_hDFCGF_MMP1: BioMAP Diversity Plus: hDFCGF Assay for Matrix Metallopeptidase 1 (MMP1) Biomarker Activity (AID 2283064); settings: primary human foreskin fibroblasts; actives raise or lower the signal
How it was run: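 Primary human foreskin fibroblasts exposed to chemicals for 24 h; MMP1 measured by ELISA. Cytotoxicity tracked by SRB staining in parallel cultures; bidirectional fit relative to DMSO.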

[10] = read-out: Vascular cell adhesion molecule 1 (VCAM1), VCAM1 (gene 7412); test: BSK_hDFCGF_VCAM1: BioMAP Diversity Plus: hDFCGF Assay for Vascular cell adhesion molecule 1 (VCAM1) Biomarker Activity (AID 2283065); settings: primary human foreskin fibroblasts; actives raise or lower the signal;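 for AC50: VCAM-1 protein level quantified by ELISA after 24 h chemical exposure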
How it was run: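 ELISA read-out of VCAM-1 on human skin fibroblasts, 24 h post-dose; gain or loss of signal fitted bidirectionally against DMSO baseline.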

[11] = read-out: Plasminogen activator inhibitor-1 (PAI1), SERPINE1 (gene 5054); test: BSK_hDFCGF_PAI1: BioMAP Diversity Plus: hDFCGF Assay for Plasminogen activator inhibitor-1 (PAI1) Biomarker Activity (AID 2283066); settings: primary human foreskin fibroblasts; actives raise or lower the signal
How it was run: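 PAI-1 levels, determined by ELISA, served as the endpoint in human foreskin fibroblast cultures exposed to compound for 24 h, with DMSO as baseline.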

[12] = read-out: Interferon-gamma inducible Protein 10 (IP10), CXCL10 (gene 3627); test: BSK_KF3CT_IP10: BioMAP Diversity Plus: KF3CT Assay for Interferon-gamma inducible Protein 10 (IP10) Biomarker Activity (AID 2283068); settings: primary human keratinocytes with fibroblasts; actives raise or lower the signal
How it was run: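 KF3CT co-culture (keratinocytes + foreskin fibroblasts), 24 h compound, IP-10 by ELISA; bidirectional fit vs DMSO baseline.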

[13] = BSK_KF3CT_SRB: Viability Assessment in the BioMAP Diversity Plus: KF3CT Assay (AID 2283069); settings: primary human keratinocytes with fibroblasts;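 note: total protein by sulforhodamine B staining as a cytotoxicity measure; read 24 h after compound addition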
How it was run: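 Human keratinocyte and foreskin fibroblast co-culture exposed to chemical for 24 h. Total protein measured in parallel cultures by 0.1% sulforhodamine B staining after 10% TCA fixation, read at 560 nm; bidirectional fit relative to DMSO.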

[14] = read-out: TIMP metallopeptidase inhibitor 2 (TIMP2), TIMP2 (gene 7077); test: BSK_KF3CT_TIMP2: BioMAP Diversity Plus: KF3CT Assay for TIMP metallopeptidase inhibitor 2 (TIMP2) Biomarker Activity (AID 2283071); settings: primary human keratinocytes with fibroblasts; actives raise or lower the signal
How it was run: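 Keratinocyte–fibroblast co-culture, 24 h exposure; TIMP-2 ELISA, DMSO-normalised bidirectional fit. Parallel SRB (0.1%, TCA-fixed, 560 nm) total-protein staining gauges cytotoxicity.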

[15] = read-out: Transforming growth factor beta 1 (TGFb1), TGFB1 (gene 7040); test: BSK_KF3CT_TGFb1: BioMAP Diversity Plus: KF3CT Assay for Transforming growth factor beta 1 (TGFb1) Biomarker Activity (AID 2283072); settings: primary human keratinocytes with fibroblasts; actives raise or lower the signal
How it was run: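 Signal changes in either direction, relative to DMSO, define activity here. TGF-b1 is read by ELISA from a human keratinocyte-fibroblast co-culture 24 h post-dose.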

[16] = read-out: urokinase plasminogen activator (uPA), PLAU (gene 5328); test: BSK_KF3CT_uPA: BioMAP Diversity Plus: KF3CT Assay for urokinase plasminogen activator (uPA) Biomarker Activity (AID 2283075); settings: primary human keratinocytes with fibroblasts; actives raise or lower the signal
How it was run: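 Primary human keratinocyte/foreskin fibroblast co-culture exposed to chemical; uPA measured by ELISA at 24 h. Bidirectional fit versus DMSO, with parallel SRB total-protein staining for cytotoxicity.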

[17] = read-out: Macrophage colony-stimulating factor (MCSF), CSF1 (gene 1435); test: BSK_LPS_MCSF: BioMAP Diversity Plus: LPS Assay for Macrophage colony-stimulating factor (MCSF) Biomarker Activity (AID 2283083); settings: primary human HUVEC with PBMC; actives raise or lower the signal
How it was run: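 HUVEC + PBMC co-culture (human primary), 24 h post-dose; M-CSF by ELISA; gain/loss of signal fitted bidirectionally vs DMSO baseline.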

[18] = read-out: Tissue Factor, F3 (gene 2152); test: BSK_LPS_TissueFactor: BioMAP Diversity Plus: LPS Assay for Tissue Factor Biomarker Activity (AID 2283084); settings: primary human HUVEC with PBMC; actives raise or lower the signal
How it was run: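 HUVEC/PBMC co-culture, LPS-activated; CD142 ELISA read 24 h post-dose; bidirectional curve fit vs DMSO negative control.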

[19] = read-out: Vascular cell adhesion molecule 1 (VCAM1), VCAM1 (gene 7412); test: BSK_LPS_VCAM1: BioMAP Diversity Plus: LPS Assay for Vascular cell adhesion molecule 1 (VCAM1) Biomarker Activity (AID 2283086); settings: primary human HUVEC with PBMC; actives raise or lower the signal
How it was run: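 Primary human vascular co-culture (umbilical vein endothelium plus PBMC) stimulated with LPS received chemical; 24 h later VCAM-1 was read by ELISA. Overt cytotoxicity was assessed by sulforhodamine B staining of parallel cultures at the same time point.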

CD38, CD38 (gene 952) = test: BSK_SAg_CD38: BioMAP Diversity Plus: SAg Assay for CD38 Biomarker Activity (AID 2283087); settings: primary human HUVEC with PBMC; actives raise or lower the signal
How it was run: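 Fluorescence ELISA of cell-surface CD38 served as the read-out, with either increase or decrease fitted against DMSO controls. Cells were a human umbilical vein endothelium plus PBMC co-culture under SEB/TSST-1 stimulation, measured 24 h after dosing.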

Measured: AC50

O=c1c2ccccc2c(=O)c2c1cc(Cl)c1[nH]c3c([nH]c12)c(Cl)cc1c(=O)c2ccccc2c(=O)c13
active: [10] 14.4 µM
inactive: all other assays above

CCCOC(=O)c1ccccc1C(=O)OCCC
active: [17] 7.39 µM
inactive: all other assays above

O=P1(NCCCl)OCCCN1CCCl (stereo not given)
inactive: all assays above

O=c1[nH]c(Cl)c(Cl)cc1Cl
inactive: all assays above

COC(C)(C)CCC[C@H](C)C/C=C/C(C)=C/C(=O)OC(C)C
inactive: [4] | [5] | [13] | [16]
active: [1] 17.2 µM | [2] 20 µM | [3] 20 µM | [6] 30.7 µM | [7] 29.8 µM | [8] 33.2 µM | [9] 32.5 µM | [10] 25 µM | [11] 28.4 µM | [12] 33.6 µM | [14] 9.64 µM | [15] 15.3 µM | [17] 20.5 µM | [18] 26.8 µM | [19] 27.4 µM | CD38, CD38 (gene 952) 30.4 µM

Cc1ccc(OP(=O)(Oc2ccc(C)cc2)Oc2ccc(C)cc2)cc1 (tested in a mixture with another compound)
active: [6] 23.2 µM | [14] 5.39 µM | [15] 4.81 µM | [17] 16.1 µM | CD38, CD38 (gene 952) 20 µM
inactive: all other assays above

O=C(O)CCCc1ccc(N(CCCl)CCCl)cc1
active: [1] 20 µM and 1.6 µM | [2] 15.2 µM and 5.57 µM | [3] 17 µM and 20 µM | [12] 31.9 µM and 36.2 µM | [14] 30.6 µM and 32.6 µM | [15] 29.8 µM | [17] 17.7 µM and 20 µM | [18] 20 µM and 12.5 µM | [19] 20 µM and 28.3 µM | CD38, CD38 (gene 952) 26.6 µM and 12.3 µM
inactive: [4] | [5] | [6] | [7] | [8] | [9] | [10] | [11] | [13] | [15] | [16]

CNC(=O)Oc1cc(C)c(SC)c(C)c1
active: [1] 20 µM | [2] 8.16 µM | [3] 20 µM | [19] 20 µM
inactive: all other assays above

O=[N+]([O-])O
not listed: [15]
inactive: all other assays above

CC(C)CCCCCCCOP(=O)(Oc1ccccc1)Oc1ccccc1
inactive: [1] | [2] | [3]
active: [4] 3.97 µM | [5] 25.7 µM | [6] 8.83 µM | [7] 12.8 µM | [8] 11 µM | [9] 20 µM | [10] 5.85 µM | [11] 8.46 µM | [12] 30.3 µM | [13] 25.7 µM | [14] 16.1 µM | [15] 20 µM | [16] 20 µM | [17] 15.3 µM | [18] 31 µM | [19] 27.8 µM | CD38, CD38 (gene 952) 25.9 µM

CC(=O)/C=C/c1ccccc1
active: [17] 16.9 µM | [19] 20 µM
inactive: all other assays above
